# According to PubChem BioAssay (NCATS):
# Several values for one entry are separate records, joined by “and”; a condition that tells them apart may be missing. Equal entries are not always repeated. Records with an inconclusive call do not appear. Entries that show only a call come without a potency. Unmarked numbers belong to inactive results. Activity calls are given as the source filed them. Calls follow the shape of the dose curve; as a rule, active = well fitted curve in the direction sought with a large enough effect; inconclusive = small, poorly fitted or top-dose-only effect, or another doubt; inactive = no such curve, though single readings can be large; an effect the other way counts as inactive or inconclusive.
# Columns and labels:
# [1] = Primary qHTS for inhibitors of nuclear receptor binding SET domain protein 2 (NSD2) in an isogenic RCH-ACV NSD2 p.E1099K mutant (9B) (AID 1645876); also: nearly all actives have a fitted effect of over 70% in size; also: potency is read from the fitted curve at half-maximal effect
# [2] = Primary qHTS for inhibitors of nuclear receptor binding SET domain protein 2 (NSD2) in an RCH-ACV wild type WT cells (2C) (AID 1645877); also: nearly all actives have a fitted effect of over 70% in size; also: potency is read from the fitted curve at half-maximal effect
# [3] = target: Rap guanine nucleotide exchange factor 3 (Homo sapiens) (UniProt O95398); assay: Confirmatory qHTS for antagonist of cAMP-regulated guanine nucleotide exchange factor 3 (EPAC1) (AID 1645880); also: nearly all actives have a fitted effect of over 55% in size; also: potency is read from the fitted curve at half-maximal effect
# Method in brief: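 Released BODIPY-GDP fluoresces less than Rap1-bound BODIPY-GDP; the signal is followed at 480/540 nm at 5-min intervals over 30 min, after 5 min at room temperature. Reactions contain 100 nM EPAC1, 250 nM RAP1B-BODIPY-GDP and 50 uM GDP; results are normalized to ATA and DMSO.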
# [4] = target: Rap guanine nucleotide exchange factor 3 (Homo sapiens) (UniProt O95398); assay: Confirmatory qHTS for agonist of cAMP-regulated guanine nucleotide exchange factor 3 (EPAC1) (AID 1645881);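 also: EPAC1 catalysed release of BODIPY-GDP from Rap1B seen as fluorescence loss; nearly all actives have a fitted effect of over 75% in size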
# [5] = target: Rap guanine nucleotide exchange factor 4 (Homo sapiens) (UniProt Q8WZA2); assay: Confirmatory qHTS for agonist of cAMP-regulated guanine nucleotide exchange factor 4 (EPAC2) (AID 1645884);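 also: nucleotide exchange releases bodipy-GDP from Rap1 and this lowers its fluorescence; nearly all actives have a fitted effect of over 65% in size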
# [6] = target: Rap guanine nucleotide exchange factor 4 (Homo sapiens) (UniProt Q8WZA2); assay: Confirmatory qHTS for antagonist of cAMP-regulated guanine nucleotide exchange factor 4 (EPAC2) (AID 1645885); also: potency is read from the fitted curve at half-maximal effect; nearly all actives have a fitted effect of over 25% in size
# Rap guanine nucleotide exchange factor 4 (Homo sapiens), sequence (Q8WZA2 whole entry, looked up): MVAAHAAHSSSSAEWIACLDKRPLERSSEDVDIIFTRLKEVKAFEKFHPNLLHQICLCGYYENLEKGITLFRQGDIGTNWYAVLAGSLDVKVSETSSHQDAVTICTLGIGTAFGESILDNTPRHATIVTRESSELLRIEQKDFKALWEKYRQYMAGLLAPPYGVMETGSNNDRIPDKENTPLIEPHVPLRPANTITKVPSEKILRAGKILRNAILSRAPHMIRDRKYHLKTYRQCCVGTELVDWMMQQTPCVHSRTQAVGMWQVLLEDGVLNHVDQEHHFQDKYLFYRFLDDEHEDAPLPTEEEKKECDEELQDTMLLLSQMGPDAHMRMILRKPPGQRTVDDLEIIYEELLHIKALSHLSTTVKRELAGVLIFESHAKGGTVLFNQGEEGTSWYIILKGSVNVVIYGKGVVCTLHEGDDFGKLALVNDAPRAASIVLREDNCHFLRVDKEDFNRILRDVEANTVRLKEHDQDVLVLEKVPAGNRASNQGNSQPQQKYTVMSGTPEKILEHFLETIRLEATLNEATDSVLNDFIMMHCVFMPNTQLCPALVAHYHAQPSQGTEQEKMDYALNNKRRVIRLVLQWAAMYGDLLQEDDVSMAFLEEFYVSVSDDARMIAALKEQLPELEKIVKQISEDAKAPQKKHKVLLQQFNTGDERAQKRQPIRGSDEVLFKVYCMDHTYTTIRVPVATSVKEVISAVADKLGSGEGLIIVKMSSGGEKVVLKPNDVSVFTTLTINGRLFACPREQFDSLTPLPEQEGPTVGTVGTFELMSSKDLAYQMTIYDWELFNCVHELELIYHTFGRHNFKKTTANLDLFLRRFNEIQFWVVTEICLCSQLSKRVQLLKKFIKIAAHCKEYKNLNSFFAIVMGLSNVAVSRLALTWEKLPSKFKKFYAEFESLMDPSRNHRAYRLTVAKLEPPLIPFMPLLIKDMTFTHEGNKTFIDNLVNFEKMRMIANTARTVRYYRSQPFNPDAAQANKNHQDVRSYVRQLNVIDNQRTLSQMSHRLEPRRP
# Rap guanine nucleotide exchange factor 3 (Homo sapiens), sequence (O95398 whole entry, looked up): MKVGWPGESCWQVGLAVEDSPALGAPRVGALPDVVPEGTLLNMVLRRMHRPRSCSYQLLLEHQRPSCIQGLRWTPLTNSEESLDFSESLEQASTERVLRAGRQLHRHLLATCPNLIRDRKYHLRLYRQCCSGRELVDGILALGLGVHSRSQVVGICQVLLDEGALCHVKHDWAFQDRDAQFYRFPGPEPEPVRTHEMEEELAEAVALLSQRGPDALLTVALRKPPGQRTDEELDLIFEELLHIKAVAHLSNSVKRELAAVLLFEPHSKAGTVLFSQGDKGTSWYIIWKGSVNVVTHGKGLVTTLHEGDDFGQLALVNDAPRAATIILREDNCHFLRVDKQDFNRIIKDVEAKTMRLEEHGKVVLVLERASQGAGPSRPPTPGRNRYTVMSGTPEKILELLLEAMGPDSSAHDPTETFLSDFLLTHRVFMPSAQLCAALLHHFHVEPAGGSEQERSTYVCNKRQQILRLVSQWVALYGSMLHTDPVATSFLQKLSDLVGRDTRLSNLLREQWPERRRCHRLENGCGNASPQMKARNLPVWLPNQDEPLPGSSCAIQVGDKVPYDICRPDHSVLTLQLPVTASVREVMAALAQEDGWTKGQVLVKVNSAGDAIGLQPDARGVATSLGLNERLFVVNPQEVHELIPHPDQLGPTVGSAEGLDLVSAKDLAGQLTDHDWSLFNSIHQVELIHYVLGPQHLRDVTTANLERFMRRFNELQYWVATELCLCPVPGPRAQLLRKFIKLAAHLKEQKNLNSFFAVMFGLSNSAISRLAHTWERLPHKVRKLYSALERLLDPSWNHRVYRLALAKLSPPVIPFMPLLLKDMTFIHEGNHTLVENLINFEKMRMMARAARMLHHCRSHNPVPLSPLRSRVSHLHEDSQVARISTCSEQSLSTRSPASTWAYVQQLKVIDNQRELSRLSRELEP
smiles,measurement,setting,value
CN(C)c1nc2c(Br)c(Br)c(Br)c(Br)c2[nH]1,Potency,[1],14.6 µM (active)
same,Potency,[2],10.3 µM (active)
NCCO,Potency,[1],inactive
Cc1ccc2c(n1)Oc1ccc(C(C)C(=O)OCC(=O)N(C)C)cc1C2 (stereo not drawn),Potency,[1],inactive
same,Potency,[2],inactive
CC[C@H]1OC(=O)[C@H](C)[C@@H](O[C@H]2C[C@@](C)(OC)[C@@H](O)[C@H](C)O2)[C@H](C)[C@@H](O[C@@H]2O[C@H](C)C[C@H](N(C)C)[C@H]2O)[C@](C)(O)C[C@@H](C)C(=O)[C@H](C)[C@@H](O)[C@]1(C)O,Potency,[1],inactive
same,Potency,[2],inactive
COC(=O)c1nc(Cl)c(Cl)nc1N,Potency,[1],0.0596 µM (active)
same,Potency,[2],0.0376 µM (active)
C/C(=N\O)c1ccc(OCC(=O)N2CCCCC2)cc1,Potency,[1],inactive
same,Potency,[2],inactive
O=C(/C=C/c1ccc(O)cc1)c1ccc(O)cc1O,Potency,[1],8.33 µM (active)
same,Potency,[2],5.25 µM (active)
O=C(CS)Nc1ccccc1,Potency,[1],inactive
same,Potency,[2],inactive
COc1cccc2c1C(=O)c1c(O)c3c(c(O)c1C2=O)C[C@@](O)(C(=O)CO)C[C@@H]3O[C@H]1C[C@H](N)[C@H](O[C@@H]2CCCCO2)[C@H](C)O1,Potency,[1],0.0067 µM (active)
same,Potency,[2],0.0038 µM (active)
O=C(O)Cc1ccc2c(c1)C(=O)c1ccccc1CO2,Potency,[1],inactive
same,Potency,[2],inactive
COC(=O)Nc1nc2ccc(C(=O)C3CC3)cc2[nH]1,Potency,[1],0.376 µM (active)
same,Potency,[2],0.266 µM (active)
O=C(O)Cc1cccc(-c2cc(CCCCCCc3ccc(O[C@H]4O[C@H](CO)[C@@H](O)[C@H](O)[C@@H]4O)c(-c4cccc(CC(=O)O)c4)c3)ccc2O[C@H]2O[C@H](CO)[C@@H](O)[C@H](O)[C@@H]2O)c1,"activity change, negative = viability loss",[1],9.79% [at 0.588 µM]
same,outcome,[2],inactive [at 0.588 µM]
CNC(=O)c1c(I)c(NC(=O)CCCCC(=O)Nc2c(I)c(C(=O)O)c(I)c(C(=O)NC)c2I)c(I)c(C(=O)O)c1I,Potency,[1],inactive
same,Potency,[2],inactive
CC1(C)S[C@@H]2[C@H](NC(=O)[C@H](N)c3ccccc3)C(=O)N2[C@H]1C(=O)O,Potency,[1],inactive
same,Potency,[2],inactive
CC1(C)[C@@H](O[C@H]2O[C@H](C(=O)O)[C@@H](O)[C@H](O)[C@H]2O[C@@H]2O[C@H](C(=O)O)[C@@H](O)[C@H](O)[C@H]2O)CC[C@]2(C)[C@H]3C(=O)C=C4[C@@H]5C[C@@](C)(C(=O)O)CC[C@]5(C)CC[C@@]4(C)[C@]3(C)CC[C@@H]12,Potency,[1],inactive
same,Potency,[2],inactive
[O-][n+]1ccccc1SSc1cccc[n+]1[O-],Potency,[1],0.082 µM (active)
same,Potency,[2],0.103 µM (active)
COC(=O)C1=C(C)NC(C)=C(C(=O)OCC(C)=O)C1c1ccccc1[N+](=O)[O-] (stereo not drawn),Potency,[1],11.9 µM (active)
same,Potency,[2],11.9 µM (active)
CCCCC1C(=O)N(c2ccccc2)N(c2ccc(O)cc2)C1=O (stereo not drawn),Potency,[1],0.531 µM (active)
same,Potency,[2],0.531 µM (active)
COc1cc(/C=C/C(=O)N2CCN(CC(=O)N3CCCC3)CC2)cc(OC)c1OC,Potency,[1],inactive
same,Potency,[2],inactive
CC(C)(C)c1nnc(NS(=O)(=O)c2ccc(N)cc2)s1,Potency,[1],inactive
same,Potency,[2],inactive
Cc1ccc(O)c(-n2nc3ccccc3n2)c1,Potency,[1],inactive
same,Potency,[2],inactive
COc1cc(NC(C)CCCN)c2ncccc2c1 (stereo not drawn),Potency,[1],6.68 µM (active)
same,Potency,[2],5.31 µM (active)
CN(C)c1ccc(C(=C2C=CC(=[N+](C)C)C=C2)c2ccccc2)cc1,Potency,[1],0.0944 µM (active)
same,Potency,[2],0.188 µM (active)
O=C(Nc1ccc(C(=O)O)c(O)c1)c1ccccc1,Potency,[1],inactive
same,Potency,[2],inactive
O=C(CCN1CCN(CCO)CC1)N1c2ccccc2Sc2ccc(C(F)(F)F)cc21,Potency,[1],inactive
same,Potency,[2],inactive
O=c1[nH]c2ccccc2n1CCCN1CCN(C(c2ccccc2)c2ccccc2)CC1,Potency,[1],23.7 µM (active)
same,Potency,[2],23.7 µM (active)
Cc1c(N)c(=O)n(-c2ccccc2)n1C,Potency,[1],inactive
same,Potency,[2],inactive
CC(=O)c1ccc(OCC(=O)N2CCCCC2)cc1,Potency,[1],inactive
same,Potency,[2],inactive
C=CCCCCCCCCC(=O)O,Potency,[1],inactive
same,Potency,[2],inactive
N=C(N)N,Potency,[1],inactive
same,Potency,[2],inactive
c1ccc2sc(SN3CCOCC3)nc2c1,Potency,[1],inactive
same,Potency,[2],inactive
Nc1nc2ccc([N+](=O)[O-])cc2s1,Potency,[1],21.7 µM (active)
same,Potency,[2],19.3 µM (active)
CO[C@@]1(NC(=O)Cc2cccs2)C(=O)N2C(C(=O)O)=C(COC(N)=O)CS[C@@H]21,Potency,[1],inactive
same,Potency,[2],inactive
COc1ccc(-c2cc(=S)ss2)cc1,Potency,[1],inactive
same,Potency,[2],inactive
Cc1[nH]cnc1CN1CCc2c(c3ccccc3n2C)C1=O,Potency,[1],inactive
same,Potency,[2],inactive
Brc1c(Br)c(Br)c2n[nH]nc2c1Br,Potency,[1],inactive
same,Potency,[2],inactive
same,Potency,[3],55.9 µM (active)
same,Potency,[4],inactive
same,Potency,[5],inactive
same,Potency,[6],15.6 µM (active)
C#C[C@]1(O)CC[C@H]2[C@@H]3CCc4cc(O)ccc4[C@H]3CC[C@@]21C,Potency,[1],11.8 µM (active)
same,Potency,[2],18.8 µM (active) and 10.5 µM (active)
CC1(C)[C@@H](O)CC[C@]2(C)[C@H]3C(=O)C=C4[C@@H]5C[C@@](C)(C(=O)O)CC[C@]5(C)CC[C@@]4(C)[C@]3(C)CC[C@@H]12,Potency,[1],inactive
same,Potency,[2],inactive
same,Potency,[3],inactive
same,Potency,[4],inactive
same,Potency,[5],inactive
same,Potency,[6],3.93 µM (active) and 2.48 µM (active)
